Source: PubChem BioAssay
TRHR agonist: qHTS for Small Molecule Agonists and Allosteric Enhancers of Human TRH Receptor: Primary Screen for Agonists | AID 493084, 2011 | hit rate 0.18% among 360,000 | TRHR cells, calcium flux fluo-8, FDSS agonist mode | Thyrotropin-releasing hormone receptor (Homo sapiens), P34981 | activation, % at 2 µM; note: 0% is about no effect
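Steps: seed TRHR cells overnight; add fluo-8 no-wash Ca dye, RT 30 min–1.5 h; record 10 s baseline; pin-transfer compounds; monitor fluorescence 1 cycle/s for the agonist window. Calcium increases flag candidate agonists.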
D1 ag: Allosteric Agonists of the Human D1 Dopamine Receptor: qHTS; D(1A) dopamine receptor (Homo sapiens), P21728; HEK293 T-REx D1 cells, calcium flux, agonist mode; activation, % at 2 µM; hit rate 1% among 360,000; AID 504660, 2011; note: 0% is about no effect
Target sequence (P21728 whole entry, looked up): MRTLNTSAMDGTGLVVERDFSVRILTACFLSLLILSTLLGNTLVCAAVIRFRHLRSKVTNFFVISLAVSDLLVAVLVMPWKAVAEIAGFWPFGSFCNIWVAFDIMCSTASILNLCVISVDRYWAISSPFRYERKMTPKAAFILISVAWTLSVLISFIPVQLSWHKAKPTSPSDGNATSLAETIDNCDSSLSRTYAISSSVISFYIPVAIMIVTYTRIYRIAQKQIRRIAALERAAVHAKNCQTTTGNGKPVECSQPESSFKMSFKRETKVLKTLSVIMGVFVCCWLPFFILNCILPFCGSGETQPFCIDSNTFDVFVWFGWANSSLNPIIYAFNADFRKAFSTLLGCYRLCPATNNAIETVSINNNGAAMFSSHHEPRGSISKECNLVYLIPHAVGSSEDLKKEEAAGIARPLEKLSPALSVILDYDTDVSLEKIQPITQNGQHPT
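Inducible HEK293 T-REx D1 cells, force-coupled to calcium signalling, were plated at 4000 cells/well with tetracycline and held overnight at 30 C. After no-wash calcium dye loading, compound-evoked calcium rise over 180 s flagged agonists.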
TRHR enhancer: qHTS for Small Molecule Agonists and Allosteric Enhancers of Human TRH Receptor: Primary Screen for Enhancers | TRHR cells, fluo-8 calcium fluorescence, EC20 TRH enhancement | enhancement, % at 2 µM | hit rate 0.66% among 360,000 | AID 493056, 2011 | Thyrotropin-releasing hormone receptor (Homo sapiens), P34981; in the data active = enhancement above about 30%; note: 0% is about no effect
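Enhancer read-out: after compound pinning and an initial kinetic agonist-mode read, an EC20 of TRH (10 nM final) was injected and fluo-8 calcium signal (Ex 480/Em 530) followed at 1 s/cycle for 100 cycles in TRHR-expressing cells.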
D1 antag: Antagonist of Human D 1 Dopamine Receptor: qHTS; HEK293 TREx D1 cells, calcium flux, dopamine EC80; stronger effect = lower value; activity change, negative = inhibition, % at 10 µM; hit rate 3.2% among 360,000; D(1A) dopamine receptor (Homo sapiens), P21728; in the data active = activity change below about -30%; note: % is set by controls: 0 for no effect and ±100 for the full control effect
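Kinetic fluorescence of a calcium dye serves as the read-out. D1-expressing Hek293 Trex cells, induced overnight at 30 C, are exposed to compound for 180 s before an EC80 dopamine addition, then read 180 s further.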
D1 PAM: Potentiators of Human D1 Dopamine Receptor: qHTS | D(1A) dopamine receptor (Homo sapiens), P21728 | HEK293 TREx D1 cells, calcium flux, dopamine EC20 potentiation | potentiation, % at 10 µM | hit rate 0.036% among 360,000; in the data active = potentiation above about 30%; note: 0% is about no effect
GRP78 ERSR act: qHTS for Inducers of the Endoplasmic Reticulum Stress Response (ERSR) in Human Glioma: qHTS; U87-MG GRP78 promoter luciferase reporter, 16 h; Potency, µM, for the others: at the highest dose activation, hits mostly activators; hit rate 0.02% among 420,000; AID 602332, 2012; active = well fitted activation curve with a large enough effect; note: potency is the fitted concentration of half-maximal effect; series mostly up to about 76 µM; % of control where 0% means no effect; nearly all actives have a fitted effect of over 35% in size
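Stably transfected U87-MG human glioma cells carrying a GRP78-based luminescent sensor were seeded at 1000 cells/well, pin-dosed with compounds and incubated 16 h. Luciferase reagent was then added, and end-point luminescence was read after 10 min at room temperature.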
* marks the source's active call; other numbers are inactive results; · = no result given. Compounds with a hit are over-represented: about 4% of the library has one in this group of screens. Cut-off read from the data, not from the text of the source, unless noted: active = activation above about 30%; inactive = the rest.

SMILES	TRHR agonist	D1 ag	TRHR enhancer	D1 antag	D1 PAM	GRP78 ERSR act
Cc1cc2nccc(C)c2cc1C	·	·	·	·	·	6.9%
CCOC(=O)c1c(NC(=O)CSc2nnc(-c3cccnc3)o2)sc(C(C)=O)c1C	0.1	1.5	13.8	-34.7*	4.7	-5.5%
Cc1ccc(S(=O)(=O)N2CCC(=O)N(C(COC(=O)Nc3ccccc3)Cc3ccccc3)CC2)cc1 (stereo unspecified)	0.0	2.0	-5.7	2.4	-5.2	-1.6%
O=C(/C=C/c1ccc(F)cc1)Nc1nc2ccccc2[nH]1	-1.6	5.3	-14.2	-31.1*	-1.4	·
C=CC[C@H](c1ccc(F)cc1)N(CC(C)C)S(=O)(=O)C=C	·	·	·	·	·	-4.8%
COc1ccccc1NC(=O)c1cc[n+]([O-])cc1	0.8	1.2	1.1	2.0	-1.9	-1.3%
Cc1cc(C)cc(OCCSc2nc3ccc(NC(=O)COc4ccccc4)cc3s2)c1	0.9	14.5	8.3	-1.1	-0.5	0.5%
COc1cc(NC(=O)Cc2cccs2)cc(OC)c1	0.4	1.6	1.0	-32.9*	14.7	4.8%
CC(=O)NC1CCCC1C#N (stereo unspecified)	·	·	·	·	·	-2.0%
COc1ccc(NC(=O)Cn2c([N+](=O)[O-])cnc2C)c(OC)c1	·	·	·	·	·	-3.1%
O=C(NCc1ccccc1Cl)C1CCCN(S(=O)(=O)c2cnc[nH]2)C1 (stereo unspecified)	0.3	3.4	-8.0	-44.2*	·	-2.0%
CCOC(=O)N1CCN(CC(=O)N2c3ccccc3Sc3ccccc32)CC1	-0.5	47.1*	8.0	-4.7	11.6	-3.0%
COc1ccc(NC(=O)CSc2nnnn2-c2ccccc2F)cc1	-1.1	10.2	8.3	-27.2	-3.5	-1.8%
Cc1ccc(-c2nnn(CC(=O)N(CCN3CCOCC3)C(C(=O)NC(C)(C)C)c3ccc(C)o3)n2)cc1 (stereo unspecified)	-0.1	1.3	36.6*	2.4	-1.4	-3.3%
COc1cc(/C=N/NC(=O)c2cccnc2)ccc1OS(=O)(=O)c1cc(C)ccc1C	0.4	4.1	-1.0	15.7	-3.1	-3.5%
Cc1ccc(N2C(=O)C3C4C=CC(CNC(=S)Nc5ccc(Cl)cc5)(O4)C3C2=O)cc1 (stereo unspecified)	-0.3	12.6	-4.5	-31.4*	-9.6	-0.9%
COc1cccc(C(=O)Nc2ccc3[nH]ncc3c2)c1	-0.7	-1.9	1.1	-33.6*	-8.3	-1.3%
COC(=O)C1=C[C@@H](C(=O)OC)[C@@H]2C3=C(C(=O)C2(C)C)[C@H](c2ccccc2)[C@@H]2C(=O)N(c4ccccc4)C(=O)[C@@H]2[C@@H]3C1	·	·	·	·	·	-5.9%
O=C(NCc1ccncc1)C(=O)NCC1OCCN1S(=O)(=O)c1cc(F)ccc1F (stereo unspecified)	·	·	·	·	·	-3.1%
O=S(=O)(c1ccc2c(c1)OCCO2)N1CCN(S(=O)(=O)c2c(Cl)cc(C(F)(F)F)cc2Cl)CC1	-2.2	4.3	4.0	-14.4	1.8	·
CN(C)CCCN1c2ccccc2Sc2ccccc21	2.3	41.9*	11.9	-80.8*	-4.3	-2.6%
Cc1cc(NC(=O)C(=O)NCc2cccc(Cl)c2)no1	0.3	4.5	1.0	-33.2*	2.0	-2.3%
CCOc1cc(/C=N/Nc2nnc(C)n2N)ccc1OC(C)=O	-1.3	-0.3	5.0	-32.7*	-1.9	-5.8%
COc1ccc(OC)c(NC(=O)c2ccc(Cl)cc2)c1	-0.4	-0.8	-8.4	-36.3*	9.5	1.7%
O=c1oc2c(CN3CCCCCC3)c(O)ccc2cc1-c1nc2ccccc2[nH]1	7.4	240.7*	8.3	-6.2	3.0	·
SMILES	TRHR agonist	D1 ag	TRHR enhancer	D1 antag	D1 PAM	GRP78 ERSR act
Cc1cccc(OCCCCNCc2ccccc2)c1	-0.1	8.4	-2.3	14.9	-3.3	-2.2%
O=C(OCc1ccccc1)c1cccnc1	·	·	·	·	·	-1.0%
CN1CCN(CCCNC(=O)Cn2ncc3c4ccccc4n(C)c3c2=O)CC1	0.9	1.6	-4.5	-3.1	3.0	-3.0%
O=C1CC(N2CCN(c3cccc(C(F)(F)F)c3)CC2)C(=O)N1c1ccccc1 (stereo unspecified)	2.0	53.4*	4.1	-2.2	-3.6	-4.1%
S=c1[nH]ncn1/N=C/c1ccc(Br)cc1	-1.4	0.2	-6.8	11.7	3.3	5.7%
COc1ccc(C(=O)CCC(=O)Nc2ccc(C)c(Cl)c2)cc1	-0.2	3.3	2.2	-1.6	-4.0	-2.7%
CCCCNC(=S)NC(=O)c1ccccc1Br	-0.5	0.6	2.1	-32.8*	-3.9	0.1%
Cc1ccc(SC[C@H](C)CN2CC[C@H](C)CCC2=O)cc1	0.0	8.2	-11.0	-12.2	3.0	0.3%
COCCn1c(SCC(=O)N2CCN(c3ccccc3)CC2)nc2c(c1=O)SC(C)C2 (stereo unspecified)	-1.1	0.1	-12.0	-35.0*	-7.2	-5.2%
COc1ccc(OC)c(N(CC(=O)NCCSCc2ccco2)S(=O)(=O)c2ccc(OC)c(OC)c2)c1	0.1	4.2	-2.5	5.6	-11.9	-4.2%
CC1=Nc2cc(C(=O)NC3CCCC3)ccc2Sc2ccc(Cl)cc21	-1.1	2.3	4.7	1.6	-4.2	-6.1%
c1ccc(COc2ccccc2CNC23CC4CC(CC(C4)C2)C3)cc1	6.6	49.1*	-2.1	4.9	-3.8	-6.4%
CCN1CCN(c2csc3ccc(F)cc3c2=O)CC1	0.2	4.9	-0.4	-5.5	-1.4	-1.8%
CCOc1ccc(NC(=O)CCc2c(C)nc3c(-c4ccccc4)c(C)nn3c2C)cc1	0.4	2.4	47.8*	-11.5	-4.5	0.1%
CCOC(=O)c1cn(-c2ccc([N+](=O)[O-])cc2)c2cc(Cl)c([N+](=O)[O-])cc2c1=O	0.4	2.0	0.2	-42.2*	-4.3	-5.4%
Fc1cccc(Nc2ncnc3c2cnn3-c2ccccc2)c1	1.2	2.7	2.4	-13.5	-12.6	2.8%
